Screening data as filed in PubChem.
UBC9 SUMO inh – inhibitors of human SUMOylation (UBC9); P63279; HTRF SUMOylation assay, SAE1/SAE2 + UBC9, in vitro; inhibition, % at 35 µM; hit rate 0.36% among 290,000; in the data active = inhibition above about 50%, passing the limit was not always enough
Cardio protect – protects H9c2 cardiomyocytes from peroxide injury. H2O2 injury protection, ATPLite, 2 h. protection from H2O2 cell death, % at 20 µM. AID 588492. hit rate 0.63% among 360,000;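 active = compounds giving at least 50% protection of heart cells from peroxide-induced death in the single-dose screen, raw or plate-pattern-corrected value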;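 note: 0% = DMSO wells with peroxide and 100% = DMSO wells without peroxide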
ALR H2O2 inh – human ALR oxidase inhibition via reduced H2O2. P55789. purified ALR, DTT oxidation, H2O2 HRP-luminol luminescence. inhibition, % (concentration not given with the values). hit rate 3.8% among 290,000;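 active = mean replicate inhibition above about 79%, with every replicate also reaching it, limit read from the data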
Target sequence (P55789 whole entry, looked up): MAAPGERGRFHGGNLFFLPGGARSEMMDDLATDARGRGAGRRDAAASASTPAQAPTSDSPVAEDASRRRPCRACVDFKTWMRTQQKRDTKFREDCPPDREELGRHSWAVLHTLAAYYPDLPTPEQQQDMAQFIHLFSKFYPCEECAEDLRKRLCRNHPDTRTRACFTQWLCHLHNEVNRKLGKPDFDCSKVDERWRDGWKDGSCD
NTR1 agonist – NTR1 (human) agonism | P30989 | NTR1-U2OS beta-arrestin-GFP spot imaging, agonist mode | activation, % at 20 µM | hit rate 0.17% among 330,000;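 active = activation at or above 40% of the spot to cytoplasm intensity ratio, with at least 20 cells analyzed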;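 note: 0% = DMSO without peptide and 100% = 100 nM NTR1 peptide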
Target sequence (P30989 whole entry, looked up): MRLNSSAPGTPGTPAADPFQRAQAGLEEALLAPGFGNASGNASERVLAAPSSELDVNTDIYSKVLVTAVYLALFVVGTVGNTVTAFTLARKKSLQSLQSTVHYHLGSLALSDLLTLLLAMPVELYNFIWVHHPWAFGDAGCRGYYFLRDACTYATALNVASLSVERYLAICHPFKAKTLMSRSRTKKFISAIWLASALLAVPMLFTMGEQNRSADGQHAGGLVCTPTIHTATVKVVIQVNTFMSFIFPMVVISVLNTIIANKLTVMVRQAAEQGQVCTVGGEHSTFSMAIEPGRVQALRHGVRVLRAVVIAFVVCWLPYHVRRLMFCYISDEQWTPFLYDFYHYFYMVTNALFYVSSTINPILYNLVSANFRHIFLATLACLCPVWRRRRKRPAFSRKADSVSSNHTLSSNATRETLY
An asterisk follows results filed as active; / = no result given. The list is not random: actives were taken first. Their share in the collection is about 3.9%.

SMILES	UBC9 SUMO inh	Cardio protect	ALR H2O2 inh	NTR1 agonist
COC(=O)C(C)n1cnc2c(cnn2-c2ccc(Cl)cc2)c1=O (stereo not given)	-0.1	-7.4	-10.0	2.2
Cc1ccc(NCc2nnc(SCC(N)=O)n2CC2CCCO2)c(C)c1 (stereo not given)	3.7	-7.7	88.9*	-1.1
COc1ccc(NC(=O)CSCC(=O)NCCc2ccccn2)cc1	-11.9	1.8	97.7*	-0.7
C=CCNc1nc2cc(-c3ccccc3C)sc2c(=O)n1C	/	-3.0	/	/
Cc1nnc(Nc2ccc(O)cc2)[nH]c1=O	7.0	8.5	98.7*	-0.3
CCOc1ccc(NC(=O)CSc2nc(=O)n(CCCN3CCOCC3)c3c2CCC3)cc1	/	-1.1	97.4*	0.5
Clc1ccccc1CSc1nnc(-c2ccccn2)n1Cc1ccco1	7.2	-4.3	92.5*	0.0
COc1ccc2c(c1)CC(C)C/C2=N\NC(=O)c1ccco1 (stereo not given)	-5.4	4.3	-2.8	0.8
O=C(N/N=C/c1ccc(-c2cccc([N+](=O)[O-])c2)o1)c1ccccc1O	/	35.4	-8.9	10.5
O=C(N/N=C/c1c(O)ccc2ccccc12)c1ccc(CO)nc1	4.0	59.4*	-28.0	8.2
COc1cccc(C(=O)Nc2cccc(-c3nnc(-c4ccco4)o3)c2)c1	15.8	113.3*	-2.8	36.6
Cc1ccc2nc(-c3ccc(N4C(=O)CC(N5CCN(CCO)CC5)C4=O)cc3)sc2c1 (stereo not given)	16.9	-7.4	1.6	0.7
O=C(CNS(=O)(=O)c1ccc([N+](=O)[O-])cc1)N/N=C\c1ccc(O)cc1	17.1	21.6	99.2*	5.6
Cc1c(C(c2cc(O)ccc2O)c2c(C)n(C)n(-c3ccccc3)c2=O)c(=O)n(-c2ccccc2)n1C	/	3.9	/	/
CNc1nc(-c2c[nH]c3ccccc23)cs1	5.5	-1.4	/	-0.4
CCc1c(O)nc(SCC(=O)N2CCc3cc(OC)c(OC)cc3[C@@H]2C)[nH]c1=O	17.2	-0.1	99.4*	-1.1
Cc1ccc(C(=O)NC(=O)CSc2nncn2C)cc1	-2.5	-0.1	1.2	-0.6
O=C(N/N=C/c1coc2ccc(Cl)cc2c1=O)c1cc(O)cc(O)c1	-4.4	-2.3	96.0*	3.4
CCc1nnc2n1N=C(c1ccc(Br)cc1)CS2	-7.1	-0.1	4.7	-0.5
Cc1ccc(NC(=O)CSc2ncc3ccccn23)cc1C	10.0	-1.5	98.8*	0.4
Nc1ccc(CCc2ccc(N)cc2)cc1	/	0.2	85.4*	0.1
COC(=O)[C@@]12CCCCN1[C@H](c1ccc(-c3cccc(Cl)c3)cc1)[C@H]1C(=O)N(C)C(=O)[C@H]12	/	-4.6	3.2	-3.8
O=C(Nc1ccn(CCCN(CCCn2ccc(NC(=O)OCc3ccccc3)nc2=O)CCc2cc3ccccc3[nH]2)c(=O)n1)OCc1ccccc1	/	-1.5	/	/
CCOc1ccc(S(=O)(=O)N(C)c2ccc(OCC(=O)N3c4ccc(C)cc4C4CN(C)CCC43)cc2)cc1 (stereo not given)	-4.3	1.0	-10.9	2.5
O=C(CSc1nc(=O)n(CCCN2CCOCC2)c2c1CCCC2)Nc1ccc(F)cc1	/	-0.4	27.8	0.3
SMILES	UBC9 SUMO inh	Cardio protect	ALR H2O2 inh	NTR1 agonist
O=C(COC(=O)/C=C/c1cccc(Cl)c1)Nc1ccc2[nH]c(=O)[nH]c2c1	/	-6.1	9.5	-0.8
COc1ccc(C(=O)Nc2ccccc2N2CCOCC2)cc1S(=O)(=O)N1CCCC1	/	6.5	4.9	1.3
CCc1ccc(NC(=O)CSc2nc3ccccc3nc2N2CCCC2)cc1	-5.6	-12.3	87.6*	4.4
CCn1ccnc1C(O)c1ccc(N(C)C)cc1 (stereo not given)	-19.2	0.4	99.3*	1.7
CCN(c1ccc(C)c(C)c1)S(=O)(=O)c1ccc2c(c1)CCN2C(=O)CCC(=O)O	19.8	-1.2	98.8*	1.5
CCN(CC)S(=O)(=O)c1cccc(C(=O)N/N=C/c2ccccn2)c1	-4.9	51.2*	-4.9	1.6
COC(=O)c1ccc(COC(=O)Cc2n[nH]c(=O)c3ccccc23)cc1	0.4	38.6	3.0	-0.5
Cc1cc(=O)[nH]c(N/N=C/c2ccccc2Cl)n1	9.0	0.0	-16.2	0.5
O=C(CSc1nnc(-c2ccco2)o1)c1ccc[nH]1	41.0	4.9	97.7*	-0.4
C/C(=N/Nc1ccnc2cc(Cl)ccc12)c1ccc(N)cc1	/	7.7	98.4*	-4.4
CC(=O)Nc1ccc(OCC(=O)N2CCC(Cc3ccccc3)CC2)cc1	16.9	-6.1	-9.9	-0.6
Cc1ccccc1CSCC(=O)Nc1ccccc1-c1ccccc1	-7.8	-5.1	-23.3	19.2
COC(=O)C(CCCCN1C(=O)C2C3C=CC(C3)C2C1=O)N1C(=O)C2C3C=CC(C3)C2C1=O (stereo not given)	33.3	-3.2	-18.9	-2.1
CC(=O)N1CCN(c2ccc(NC(=O)c3ccc4c(c3)OCCO4)cc2Cl)CC1	7.5	-5.3	/	0.9
COc1ccc(N[C@@H]2CCN3C(=O)c4ccccc4[C@@H]3C[C@H]2O)cc1	/	-6.0	/	0.9
CC(=O)Nc1ccc(S(=O)(=O)NCC2CCC(C(=O)NCc3ccccc3)CC2)cc1 (stereo not given)	7.5	7.5	51.3	0.9
Cc1ccc(Cn2c(N/N=C/c3ccncc3)nc3c2c(=O)n(C)c(=O)n3C)cc1	-1.8	27.8	97.2*	0.3
COC(C(=O)N/N=C(\C)c1ccc(C)cc1)c1ccccc1 (stereo not given)	23.7	-1.6	-12.0	0.1
C=CCNC(=S)Nc1ccc(Cl)c(S(=O)(=O)N2CCOCC2)c1	-1.0	-3.7	/	1.7
COc1ccc(NC(=O)CSc2nc(O)cc(=O)[nH]2)c(OC)c1	15.9	7.9	98.9*	0.8
COc1cccc(C2C3=C(CCCC3=O)Nc3[nH]n(-c4ccccc4)c(=O)c32)c1 (stereo not given)	7.9	5.4	78.4*	-0.3
CC1CCCN(S(=O)(=O)c2ccc(C(=O)Nc3nnc(C4=COCCO4)o3)cc2)C1 (stereo not given)	10.1	21.7	98.2*	-0.3
COc1ccc(C(c2nnnn2Cc2ccccc2)N2CCN(C/C=C/c3ccccc3)CC2)cc1 (stereo not given)	/	6.6	/	/
NC(=O)c1ccccc1N=Cc1ccccn1	8.7	78.0*	-0.4	0.5
CCOC(=O)c1nnc(-c2cccs2)nc1Oc1ccccc1C(=O)OC	8.5	-27.7	40.7	6.1
SMILES	UBC9 SUMO inh	Cardio protect	ALR H2O2 inh	NTR1 agonist
O=C(C1=C[C@H](c2ccc(Br)cc2)C[C@H](OCc2ccc(CO)cc2)O1)N1CCN(Cc2ccc3c(c2)OCO3)CC1	-6.3	3.5	1.2	0.7
Cc1ccc(-n2c(O)c(C=Nc3ccccc3-c3n[nH]c(=S)[nH]c3=O)c3ccccc3c2=O)cc1C	53.0*	4.7	/	4.4
O=C1OCCN1C(=O)[C@H]1[C@H](c2ccc([N+](=O)[O-])cc2)C(c2ccc(F)cc2)=NN1c1ccc(Br)cc1	/	51.5*	/	5.9
CCN(CC)S(=O)(=O)c1ccc(/C=C/C(=O)Nc2cccc(F)c2)cc1	-7.7	-2.0	-2.3	6.3
Cc1cccn2c(=O)c3cc(C#N)c(=NC(=O)c4ccccc4)n(Cc4ccco4)c3nc12	/	42.6	89.3*	2.4
O=C(COC(=O)Cc1n[nH]c(=O)c2ccccc12)Nc1ccc(Cl)cc1F	6.9	56.4*	-9.0	-1.2
O=C(O)C(c1ccccc1)N1C(=O)/C(=C\c2ccc(O)c(O)c2)SC1=S (stereo not given)	15.2	0.4	99.0*	-0.7
CCc1ccc(Nc2ccc3nonc3c2[N+](=O)[O-])cc1	/	-3.0	-1.4	-0.7
NS(=O)(=O)c1ccc(NC(=S)NCc2cccs2)cc1	3.1	-3.0	-7.9	-1.1
O=C(CSc1nnc(-c2ccco2)o1)c1ccccc1	8.7	0.4	99.1*	-2.9
Cc1ccc(NC(=O)CSc2ncc(S(=O)(=O)c3ccccc3)c(=O)[nH]2)cc1C	15.5	0.5	99.8*	-1.2
CC(C)N(c1nnc(N)s1)C(C)C	-2.1	-6.0	96.7*	-1.0
